Compounds without any hit were thinned out: in the full panel of roughly 83,000, 20% have a hit.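 Assay: single dose, 48 h. Readout: percent growth (0 = no net growth; negative = cell death). Active: <10.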 Calls of active or inactive are those of the source.
What was measured:
Test in all cases: NCI-60 one-dose screen, 48 h (100 = growth as untreated, 0 = no growth, -100 = all killed)
Conditions in all cases: 10 µM unless noted
[1] = test system: HCT-15 colon
[2] = test system: HT29 colon
[3] = test system: SNB-19 CNS
[4] = test system: U251 CNS
[5] = test system: PC-3 prostate
[6] = test system: UACC-62 melanoma
[7] = test system: LOX IMVI melanoma
[8] = test system: SK-MEL-28 melanoma
[9] = test system: SK-MEL-5 melanoma
[10] = test system: SNB-75 CNS

Measured: growth

CCn1c2ccccc2c2cc(C(=O)c3cccc4c3CCCN4)ccc21
inactive: [1] 104% | [2] 113% | [3] 97.6% | [4] 106% | [5] 108% | [6] 92.2% | [7] 94.4% | [8] 103%

CC[C@H](NC(=O)[C@H]1CCCCN1C)C(=O)N(C)[C@H](C[C@@H](OC(C)=O)c1nc(C(=O)N[C@@H](Cc2ccccc2)C[C@H](C)C(=O)O)cs1)C(C)C
inactive: [3] 17.6% | [5] 22.9% | [6] 27.1% | [7] 13.2% | [8] 73.7%
active: [1] 6.42% | [2] 2.74% | [9] -40.3%

CC(C)[C@@H]1NC(=O)[C@]2(C)CSC(=N2)c2csc(n2)CNC(=O)C[C@@H](/C=C/CCS)OC1=O
inactive: [1] 58.6% | [10] 29.1% | [3] 22.3% | [5] 17%
active: [4] -62.1% | [9] -81.2% | [6] -42.2% | [7] -93.1% | [8] 5.48%

Clc1ccc(N2COOC3(OOC2)C2CC4CC(C2)CC3C4)cc1
inactive: [1] 64% | [2] 60% | [3] 74.3% | [4] 28.4% | [5] 53.7% | [6] 39.4% | [8] 103%

Cc1c(C)c([N+](=O)[O-])c(C)c(C)c1[N+](=O)[O-]
inactive: [1] 100% | [2] 100% | [3] 103% | [4] 99.2% | [5] 105% | [9] 107% | [6] 102% | [7] 106% | [8] 108%
